Hits are enriched below; roughly 3.7% of the tested compounds scored in any of these assays.
ELG1 DNA repair = qHTS screen for small molecules that inhibit ELG1-dependent DNA repair in human embryonic kidney (HEK293T) cells expressing luciferase-tagged ELG1; HEK293T ELG1-luciferase reporter, luminescence, 16 h; DNA damage induced by 5-fluorouridine; Potency, µM (highest dose often 46.1 µM), most hits filed as inhibitors; 330,000 compounds, 2.3% hits; note: nearly all actives have a fitted effect of over 55% in size
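Reporter activity after DNA damage by 5-fluorouridine is monitored. Compound-treated cells incubate 16 hr at 37 °C, then ONE-Glo is added for 30 min before luminescence reading.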
Nrf2 activator = qHTS of Nrf2 Activators. AREc32 ARE-luciferase reporter (MCF7-derived line), luminescence, 24 h. Potency, µM (titrated, usually from 46.1 µM), usual class: activators. 410,000 compounds, 0.31% hits. AID 624171, 2012; note: nearly all actives have a fitted effect of over 65% in size
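Steps: seed AREc32_Fluc cells (1000/well, 5% FBS OPTI-MEM); incubate overnight at 37 deg C; add 23 nL compound; incubate 24 hr; add Steady-Glo; hold 30 min RT; read luminescence.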
A549 tox = Nrf2 qHTS screen for inhibitors: counterscreen for cytotoxicity; A549 ARE-Fluc cells, CellTiter-Fluor viability, 18-24 h; Potency, µM (top dose mostly 46 µM), actives largely listed as inhibitors; 390,000 compounds, 0.16% hits; AID 504648, 2011
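A549 ARE-Fluc cells in 5% FBS OPTI-MEM, 5000 cells/well, rested 2 h then exposed to compounds in concentration-response for 18-24 h at 37 °C. Viability by CellTiter-Fluor fluorescence (Ex 405/Em 525) after 30 min; luciferase luminescence (BugLite, 15 min, RT) read afterwards.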
Nrf2 block = Nrf2 qHTS screen for inhibitors. 360,000 compounds, 2.1% hits. A549 ARE-Fluc reporter, luciferase luminescence, 18-24 h. Potency, µM (doses to about 46 µM), hits mostly inhibitors; note: nearly all actives have a fitted effect of over 60% in size
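Nrf2 function is reported as luminescence of an ARE-controlled luciferase in A549 cells. Compounds were tested at several concentrations, and a CellTiter-Fluor read on the same wells flagged cytotoxicity.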
Hits are given with their value; i = inactive; ? = inconclusive; nt = no result given; [ ] = remark or other dose. Calls come from the whole dose curve; as a rule, active = well fitted curve in the direction sought with a large enough effect; inconclusive = small, poorly fitted or top-dose-only effect, or another doubt; inactive = no such curve, though single readings can be large; an effect the other way counts as inactive or inconclusive.

SMILES	ELG1 DNA repair	Nrf2 activator	A549 tox	Nrf2 block
Cc1nn(CCCC(=O)Nc2cc(Oc3ccccc3)cc([N+](=O)[O-])c2)c(C)c1[N+](=O)[O-]	?	i	i	?
CCn1cnc2c1c(=O)n(CC(=O)Nc1ccc(C(N)=O)cc1)c(=O)n2Cc1ccccc1	6.5µM	i	i	i
O=C(CSc1oc(-c2ccco2)nc1S(=O)(=O)c1ccc(Br)cc1)c1ccc(Cl)cc1	nt	i	i	i[9.27 µM]
O=C(Cn1c(=O)n(-c2ccc(Cl)cc2)c(=O)c2sc3ccccc3c21)NC1CCCC1	nt	i	i	i
O=S(=O)(NCC1CCCO1)c1ccc(-c2ccc(S(=O)(=O)NCC3CCCO3)cc2)cc1 (stereo not given)	i	i	i	1.3µM
CN(C)c1ccc(N=Nc2ccccc2C(=O)OCC(=O)N(C)c2ccccc2)cc1	13µM	i	?	i
Cc1nn(Cc2ccc(Cl)cc2Cl)c(C)c1NC(=O)c1nn(C)cc1Cl	i	i	i	nt
Clc1ccsc1-c1ccc2ccccc2n1	?	10µM	i	?
Cc1ccc(S(=O)(=O)Nc2cccc(C(=O)NCC(c3ccco3)N3CCCC3)c2)cc1F (stereo not given)	i	i	i	i
CCC(=O)O[C@]1(C(=O)CCl)[C@@H](C)C[C@H]2[C@@H]3CCC4=CC(=O)C=C[C@]4(C)[C@@]3(F)[C@@H](O)C[C@@]21C	i	i	i	?
O=C(Nc1ccc(Cl)c(S(=O)(=O)N2CCOCC2)c1)c1cccs1	26µM	?	i	?
CN(C(=O)CSc1nc2ccc(NC(=O)c3cccc(F)c3)cc2s1)c1ccccc1	nt	i	i	21µM
COc1ccc(-c2oc3ncnc(NCCCN4CCOCC4)c3c2-c2ccc(OC)cc2)cc1	16µM	i	?	?
Oc1cccc2ccc(/C=C/c3ccccc3Cl)nc12	?	?	i	i
COc1ccc([N+](=O)[O-])cc1NCc1ccco1	i	11.2µM	i	?
O=S(=O)(c1ccc2c(c1)OCCO2)N1CCN(S(=O)(=O)c2ccccc2Cl)CC1	nt	nt	i	i
O=C(Nc1cccc(OCC(=O)N2CCOCC2)c1)c1cccc(Cl)c1	i	i	i	i
COc1cccc(N2CCN(C(=O)c3cc(C)oc3C)CC2)c1	i	i	i	i
Cn1c(=O)oc2cc(S(=O)(=O)N3CCC(C(=O)N4CCN(c5ccc(Cl)cc5)CC4)CC3)ccc21	nt	i	i	18µM
CC(C)N(C(=O)CSc1nc2ccccc2n1-c1ccccc1)C(C)C	i	i	i	i
CC(C)N1C(=O)CCC1C(=O)NCc1ccc(F)cc1Cl (stereo not given)	i	i	i	i
Cc1csc(CNc2ncnc3cc(-c4ccc5c(c4)OCO5)ccc23)n1	nt	nt	i	i
COc1ccc(NS(=O)(=O)c2ccccc2)cc1NS(=O)(=O)c1ccccc1	nt	nt	i	i
Cc1ccc(C(=O)/C=C/c2cc(C#N)n(C)c2C)cc1	?	i	i	i
Cc1ccc(C(=O)NC(C)CCc2ccccc2)cc1S(=O)(=O)N1CCOCC1 (stereo not given)	18.3µM	i	i	?
SMILES	ELG1 DNA repair	Nrf2 activator	A549 tox	Nrf2 block
O=C(Nc1ccccc1)c1ccccc1NS(=O)(=O)c1ccc(Cl)s1	i	i	?	18µM
CCOc1ccc2cc(S(=O)(=O)N3CCOCC3)ccc2c1	i	i	i	i
Cc1nn(Cc2cccc(F)c2)c(C)c1NC(=O)c1ccc(COc2ccccc2Cl)cc1	?	i	?	10µM
O=C1CCCCCN1C(=O)c1ccccc1	nt	i	i	i
O=C(c1ccc(Cl)c(S(=O)(=O)N2CCCCCC2)c1)N1CCN(c2ccccn2)CC1	21µM	i	i	?
Cc1cccc(NC(=O)CSc2nc(C)nc3c2c(=O)n(C)c(=O)n3C)c1	i	i	i	i
Cc1cccc(NC(=O)CSc2ccc(-c3ccccn3)nn2)c1	nt	i	i	?
O=C(Nc1ccc(OCC(=O)N2CCOCC2)cc1)c1ccccc1Cl	?	i	i	?
C=C(C)CNC(=S)NN=C1c2ccccc2-c2ccccc21	i	i	i	?
CCCCNC(=O)CSc1nc2cc3c(cc2c(=O)n1CCCC(=O)NCc1ccc(OC)cc1)OCO3	nt	i	i	nt
COc1ccccc1Cc1nc2ccccc2nc1SCC(=O)Nc1c(C)cccc1C	nt	i	i	nt
Cc1ccccc1-c1cccc([C@@H]2C[C@H]3[C@H](CON3C)CN2S(=O)(=O)c2ccccc2C)c1	nt	i	i	?
COc1cc(C(=O)Nc2nc(C)c(Cc3ccc4c(c3)OCO4)s2)cc(OC)c1OC	?	i	i	14.6µM
Cc1ccc(S(=O)(=O)NC(=O)C2(C)CCN2C(=O)Cc2cccs2)nc1 (stereo not given)	nt	i	nt	nt
C/C(=N\Nc1cc(C)nc(-c2ccccc2O)n1)c1ccccc1	?	i[9.22 µM]	i	i
COc1ccc(Cn2nnnc2C(C(C)C)N2CCc3ccccc32)cc1 (stereo not given)	nt	i	i	16.4µM
Cc1cc2c(NC3CCCCC3)ncnc2s1	i	i	i	12µM
COc1ccccc1CNC(=O)c1cc(-c2cc(F)ccc2OC(C)C)n[nH]1	nt	i	nt	nt
CS(=O)(=O)c1nc(-c2ccccc2)cc(C(F)(F)F)n1	?	?	?	23µM
CSc1ccc(C2NN=C(c3ccccc3)S2)cc1 (stereo not given)	nt	5.01µM	i	?
O=C(NC(c1ccc(Cl)cc1)c1c(O)ccc2ccccc12)c1ccccc1 (stereo not given)	i	i	?	11.6µM
CCc1nn(CCCC(=O)NC2CCCCC2C)c(=O)c2cc3occc3n12 (stereo not given)	nt	i	nt	nt
N=c1c(C(=O)NC2CCCCC2)cc2c(=O)n3ccccc3nc2n1Cc1ccco1	i	i	i	?
COc1ccc(OCCNC(=O)c2ccccc2OCC(=O)Nc2ccc(NC(C)=O)cc2)cc1	16.4µM	i	i	?
Cc1ccc(N(CC(=O)NC2CCCC2)C(=O)c2nsc(Cl)c2Cl)cc1	i	i	i	i
SMILES	ELG1 DNA repair	Nrf2 activator	A549 tox	Nrf2 block
CCN(CC)S(=O)(=O)c1ccc(N2CCOCC2)c(NC(=O)c2cc3ccccc3oc2=O)c1	5.2µM	i	i	i
CCc1ccccc1NC(=O)CN1CCN(C(=O)CNC(=O)Cc2cccc3ccccc23)CC1	?	i	i	14.6µM
CCOc1ccc(-c2nonc2NC(=O)COc2ccccc2)cc1	nt	i	i	nt
O=c1[nH]n(Cc2ccccc2)c(=O)c2ccccc12	?	5µM	i	nt
CCN(Cc1ccncc1)S(=O)(=O)c1ccc(C(C)=O)cc1	6.5µM	i	i	?
COc1ccc(Nc2ncc(C(=O)N3CCN(Cc4ccccc4)CC3)c3ccccc23)cc1	16µM	i	?	?

Screening data deposited in PubChem BioAssay by National Center for Advancing Translational Sciences (NCATS).
